Compound activity: PubChem, National Center for Advancing Translational Sciences (NCATS)
Pf Dd2 growth = Plasmodium falciparum Dd2 growth inhibition; P. falciparum Dd2 growth, SYBR Green, 72 h; Potency, µM (top dose mostly 28.9 µM), for the others: at the top dose activity, negative = inhibition, usual class: inhibitors; 120,000 tested, 4.3% active; AID 1347417; active = well fitted inhibition curve with a large enough effect;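 note: plate controls were DMSO vehicle for no effect and reference drug for full effect; nearly all actives have a fitted effect of over 65% in size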
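Infected erythrocytes (Dd2, 0.3% parasitemia, 2.5% hematocrit final) are added to compound in RPMI-1640/Albumax II medium, grown 72 h at 37C in low oxygen, then lysed with saponin/Triton-X containing SYBR Green and read by fluorescence.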
Numbers without * were called inactive; i = inactive; [ ] = remark or other dose. Many of the other results were omitted from the sample, so hits are more common in it than they were. Potency is the fitted concentration of half-maximal effect.

SMILES	Pf Dd2 growth
CCN(C(=O)C1CCN(S(=O)(=O)c2ccc3c(c2)CCCN3C(C)=O)CC1)c1cccc(C)c1	12.6µM*
O=C(Nc1cccc(C(F)(F)F)c1)N[C@@H]1C[C@H](CO)[C@@H](O)[C@H]1O	-14.5%[44.1 µM]
Cn1ccc(C(=O)N2CCC3(CC2)OC(=O)N(Cc2ccccc2)C3(C)c2ccccc2)n1 (stereo not given)	i
COc1ccc(NC(=O)c2ccco2)cc1NC(=O)COc1ccccc1	1.4%
O=C(NCCc1nc(-c2cccnc2)n[nH]1)C1NCCc2[nH]cnc21 (stereo not given)	-3.1%
COc1cc(C(=O)N2CCC(O)(c3ccc(C)cn3)CC2)cc(OC)c1OC	-17.6%
CC1=C[C@@H](CNS(=O)(=O)c2ccccc2)[C@H](C(C)C)C[C@H]1CC(=O)NCc1ccccn1	i
COCCN1C(=O)CC[C@]2(C(=O)NCc3ccc(C)cc3)CCCC[C@@H]12	-5.3%
CC(=O)Nc1ccc(C(=O)N2C3CCC2CN(C(C)C)C3)cc1	10.7%
O=C(C[C@@H]1CCNC[C@@H]1Cc1cc(-c2ccccc2)on1)NC1CCCCC1	i
CCc1ccccc1Nc1nn2c(=O)c3ccc(C(=O)NC(C)c4ccccc4)cc3nc2s1 (stereo not given)	1µM*
CCN1c2cc(C(=O)NCc3cccc(OC)c3OC)ccc2C(=O)N2CCCCCC21 (stereo not given)	-27.5%
COc1ccc2c(c1)c(=O)c(S(=O)(=O)c1ccc(Cl)cc1)cn2Cc1cc(C)ccc1C	11.2µM*
COc1cccc(-c2[nH]cnc2-c2ccccc2)c1OCCCn1ccnc1	3.16µM*
Cc1ccc(-c2nc(-c3nnn4c3COC(c3ccc(Cl)cc3)C4)no2)s1 (stereo not given)	i
CC(C)NC(=O)c1nc(-c2cccc(C(F)(F)F)c2)c2ccccn12	-10.4%[44.1 µM]
CCC(=O)N1CCC(Oc2ccc(C(=O)N3CCOCC3)cn2)C1 (stereo not given)	30.6%
Cc1ccc2nc(N3CCN(C(=O)C4CC4)CC3)sc2c1	33.2%
Cc1ccccc1NC(=O)N(C)CC1CCOCC1	-5.6%
O=C(O)C1CCc2nnc(C3CCN(C(=O)c4cccc(Cl)c4)CC3)n21 (stereo not given)	22.0%
Cc1ccc(-c2cc3c(ccn3C(C)C)c(C(=O)NCc3c(C)cc(C)[nH]c3=O)n2)cn1	7.08µM*
CCOC(=O)c1cccc(NC(=O)CCc2nc3cccnc3n2-c2ccccc2)c1	84.7%
Cc1ccc(NC(=O)c2nc(S(C)(=O)=O)ncc2N(Cc2ccc(C(C)(C)C)cc2)Cc2ccco2)cc1C	7.08µM*
O=C(C[C@@H]1C[C@H]2O[C@H](CNCc3ccccc3Cl)[C@@H](O)[C@H]2O1)N1CCC(F)(F)C1	32.8%[44.1 µM]
O=C(O)c1cnc(NCc2ccccn2)nc1-c1ccncc1	i
SMILES	Pf Dd2 growth
Cc1cnn(C2(C(=O)O)CCN(C(=O)c3cc(C)nc(C)n3)CC2)c1	-12.5%
c1cc(Cn2ccc3c(N4CCOCC4)nc(-c4cn[nH]c4)cc32)ccn1	2.6%[44.1 µM]
O=C1CCCN1CCC1CCCCN1C(=O)c1cn(Cc2ccc(F)cc2Cl)nn1 (stereo not given)	-0.6%
O=C(CN1CC2CC(C1)[C@H]1CCCC(=O)N1C2)NCCC1=CCCCC1 (stereo not given in full)	-12.5%
C[C@H]1[C@@H]2[C@H]3OC(=O)[C@@H](C)[C@@H]3CC[C@@]2(C)CC[C@@H]1NC(=O)Nc1cccc(F)c1	i
Cc1ccccc1OCCn1cc(C(=O)c2ccco2)c2ccccc21	1.26µM*
COc1ccccc1OC1(C(=O)O)CCN(C(=O)CCC2CC2)CC1	0.0%
CCOc1ccc2oc(=O)cc(CN3CCN(C(=O)c4cccc(Cl)c4)CC3)c2c1	i
Cc1cc(C(=O)N2CCOC[C@H](Oc3ccc(S(C)(=O)=O)cc3)C2)no1	1.6%[44.1 µM]
CCOC(=O)c1ccc(N2C(=O)c3n[nH]c(-c4ccco4)c3C2c2cccc(F)c2)cc1 (stereo not given)	10µM*
COc1ccccc1-c1nc2cc(NC(=O)c3ccccc3Cl)ccc2o1	1.2%
CC(C)CCNC(=O)c1cc(-c2ccc(Br)s2)nc2ccccc12	3.1%
CCN1c2cc(C(=O)N3CCN(c4ccccc4F)CC3)ccc2C(=O)N2CCCCC21 (stereo not given)	i
O=C(Cc1ccc(F)cc1)N1CCC(c2nc3c(nnn3Cc3ccc(Cl)cc3)c(=O)[nH]2)CC1	14.1µM*
CCc1ccc(Oc2c(C(F)(F)F)oc3c(CN4CCC(C)CC4)c(O)ccc3c2=O)cc1	0.316µM*
CCOc1ccc(C(=O)NC2CCN(c3cc(-c4ccc(OC)cc4)[nH]n3)C2)cc1 (stereo not given)	i
Cn1nc(C(=O)N2CC[C@@H]3CN(S(C)(=O)=O)[C@@H]3C2)c2ccccc21	5.9%
Cc1cccc(=O)n1CCC(=O)N1CCn2nc(C(O)C3CC3)cc2C1 (stereo not given)	-7.4%
O=C(NC1CC1)c1ccccc1OC1CN(Cc2ccc(F)c(F)c2)C1	i
COC(=O)c1ccc(NC(=O)N2CCCC(CN3CCOCC3)CC2)cc1 (stereo not given)	i
O=C(COc1ccccc1)Nc1sc2c(c1C(=O)Nc1ccccc1)CCCCC2	24.6%
COC(=O)c1ccc(C2Nc3c(C)cccc3-c3cc(C)nn32)cc1 (stereo not given)	0.447µM*
Nc1n[nH]c(C(=O)N2C[C@H](CO)C[C@H](CN3CCOCC3)C2)c1Cl	-4.0%
Cc1noc(C)c1Cc1c(C(=O)N2C[C@@H](Oc3cccnc3)C[C@H]2C(N)=O)noc1C	-2.1%
Cn1nccc1C(=O)N1CCCC(Cc2noc(-c3ccccn3)n2)C1 (stereo not given)	2.8%
SMILES	Pf Dd2 growth
CN(C)C(=O)c1ccn2cncc2c1	38.4%[44.1 µM]
O=C(NCc1cccc(Cl)c1)c1ccc(NC(=O)N2CC3CCCN3c3ccccc32)cc1 (stereo not given)	8.91µM*
CCCCN1CCN(c2nc(-c3ccccc3)nc3c2CCNC3)CC1=O	11.2µM*
Cc1ccccc1CN1C[C@@H](CO)[C@H](c2nc(-c3ccncc3)no2)C1	-19.7%
O=C(CCC1N=C2c3ccccc3N=C(SCC(=O)NCCc3ccccc3)N2C1=O)NCc1ccc(F)cc1 (stereo not given)	-19.4%
CC(C)NC(=O)c1cc2c(Cl)nc3ccccc3c2s1	3.3%
COCc1nncn1C1CCN(C(=O)c2cccc(C(F)(F)F)c2)CC1	-20.4%
O=C(Cc1cccc(F)c1)N1CC(c2nnc(-c3ccncc3)o2)C2(CCOCC2)C1 (stereo not given)	-0.5%
O=C(CCc1cc2ccccc2[nH]c1=O)NCCN1CCc2ccccc2C1	3.16µM*
O=C(Nc1ccc2c(c1)CN(Cc1ccc(Cl)cc1)C(=O)CO2)c1ccc(F)cc1F	i
COc1ccc(C(=O)N2CCn3c(nn(-c4ccncc4)c3=O)C2)cc1	8.7%
CCCc1nnc(NC(=O)CSc2nnc3c4ccccc4n(CC)c3n2)s1	-22.2%
CCOc1ccc(CNC(=O)C2CCN(Cc3cc4ccccc4n3Cc3ccccc3C)CC2)cc1	i
COc1ccc(CN2CCCC(c3nn(-c4ccc(OC)cc4)c(=O)[nH]3)C2)cc1 (stereo not given)	i
CC(C)c1noc(-c2cccn3c(CNC(=O)C4CCC4)nnc23)n1	i
O=C(c1cccs1)N1CCC(Cc2nc(C3CCOCC3)no2)CC1	20.8%
O=C(NCc1ccccn1)c1nc(-c2cccnc2)c2ccccn12	-14.4%[44.1 µM]
COc1ccc(C)cc1NC(=O)c1oc2ccc(S(=O)(=O)N(C)C3CCCCC3)cc2c1C	29.4%
